Several values for one entry are separate records, joined by “and”; a condition that tells them apart may be missing. Equal entries are not always repeated. Results filed as inconclusive are left out. Where a call stands in place of a potency, no number is given. Some structures have more than one record in an assay (separate samples or runs), and their calls can disagree. Activity calls are given as the source filed them. The call rests on the fitted dose curve; in most records, active means well fitted inhibition curve with a large enough effect in the repeat runs; inconclusive means weak or mixed curves; inactive means flat fitted curve, though single readings scatter.
What follows are compounds tested against Luciferin 4-monooxygenase (Photinus pyralis) (UniProt P08659) (assay: qHTS assay to identify small molecule inhibitors of firefly luciferase (AID 1224835; further: nearly all actives have a fitted effect of over 25% in size)). Conditions: purified P. pyralis luciferase, luminescence inhibition; series mostly up to 115 µM.
Luciferin 4-monooxygenase (Photinus pyralis), sequence (P08659 whole entry, looked up): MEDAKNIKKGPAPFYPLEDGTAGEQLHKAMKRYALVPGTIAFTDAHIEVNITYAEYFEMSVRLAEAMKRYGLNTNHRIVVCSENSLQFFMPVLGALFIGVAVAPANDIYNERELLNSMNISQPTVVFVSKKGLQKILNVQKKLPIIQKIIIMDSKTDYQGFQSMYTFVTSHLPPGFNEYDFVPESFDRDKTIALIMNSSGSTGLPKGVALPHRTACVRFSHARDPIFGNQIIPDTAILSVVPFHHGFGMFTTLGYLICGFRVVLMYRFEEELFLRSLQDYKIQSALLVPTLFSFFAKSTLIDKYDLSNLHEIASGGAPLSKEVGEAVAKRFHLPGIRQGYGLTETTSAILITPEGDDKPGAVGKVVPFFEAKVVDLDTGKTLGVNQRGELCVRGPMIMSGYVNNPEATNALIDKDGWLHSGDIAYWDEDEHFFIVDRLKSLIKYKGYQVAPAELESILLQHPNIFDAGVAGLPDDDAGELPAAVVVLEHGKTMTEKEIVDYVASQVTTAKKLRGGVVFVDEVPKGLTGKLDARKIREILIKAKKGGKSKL
Description: U.S. Tox21 Program National Center for Advancing Translational Sciences [NCATS] NIH Chemical Genomics Center [NCGC] U.S. Environmental Protection Agency [EPA] National Institutes of Environmental Health Sciences [NIEHS] National Toxicology Program [NTP] U.S. Food and Drug Administration [FDA] Tox21 Assay Overview: Firefly (Photinus pyralis) luciferase is one of the most commonly used transcriptional reporters. Firefly luciferase reporter-gene assays are generally considered one of the most sensitive assay types (Wood, 1995; Wood, 1998). However, it was initially observed, in 1991, by Thompson et al., that compounds that resemble the substrates of firefly luciferase (FLuc) can act as competitive inhibitors of the enzyme, and that these compounds, upon interaction with luciferase in the cell, can actually stabilize the protein and increase its half-life. Previous profiling work by other groups to determine the prevalence of compounds that affect FLuc enzymatic activity (PubChem AID 411) identified that ~3% of the MLSMR library (then at ~72K) inhibited FLuc. […] Thus the Tox21 10K library is profiled for activity against FLuc using a biochemical assay of purified FLuc and KM concentrations of FLuc substrates (D-luciferin and ATP).
These assay plates were then treated with 23nL of compound or DMSO using a Kalypsys pin tool, which allows for delivery of a 6-point interplate titration of each compound to the assay plate (quantitative HTS.) 1 uL of firefly luciferase mix (containing 50 mM Tris acetate, pH 7.6, 0.04 uM P. pyralis luciferase, 0.01% Tween, 0.05% BSA and dH2O) was then delivered by FRD to each well. Luciferase activity was then measured using a ViewLux CCD imager.

| Structure (SMILES) | Potency |
| --- | --- |
| CCc1ccc(O)cc1 | inactive |
| COCC(=O)O | inactive |
| O=S(=O)(O)c1cc(S(=O)(=O)O)c2c(N=Nc3ccccc3)c(O)ccc2c1 | inactive |
| CC#C[C@]1(O)CC[C@H]2[C@@H]3CCC4=CC(=O)CCC4=C3[C@@H](c3ccc(N(C)C)cc3)C[C@@]21C | inactive |
| CC[Si](OC(C)=O)(OC(C)=O)OC(C)=O | inactive |
| O=[N+]([O-])c1cccc(Cl)c1 | inactive |
| Cc1cc(O)c2c(c1)C(=O)c1cc(O)cc(O)c1C2=O | 34.8 µM (active) and 31.7 µM (active) |
| O=S(=O)(Oc1ccc(Cl)cc1Cl)c1ccccc1 | 79.6 µM (active) |
| CCC(=O)O | inactive |
| Cc1cc(=O)[nH]c(C(C)C)n1 | inactive |
| CCCCCCOC(C)=O | inactive |
| Nc1c(S(=O)(=O)O)cc(Br)c2c1C(=O)c1ccccc1C2=O | 35.6 µM (active) |
| CN(C)c1cccc(O)c1 | 31.7 µM (active) |
| O=C(c1ccc(O)cc1)c1ccc(O)cc1O | 71.8 µM (active) and 39.9 µM (active) |
| Clc1ccc(Cl)c(Cl)c1Cl | inactive |
| CC1(C)O[C@@H]2C[C@H]3[C@@H]4C[C@H](F)C5=CC(=O)CC[C@]5(C)[C@H]4[C@@H](O)C[C@]3(C)[C@]2(C(=O)CO)O1 | inactive |
| CCC(C)C=O (stereo not given) | inactive |
| NCCNCCNCCNCCN | inactive |
| CCCCCCCCCCCCN | inactive |
| CCOC(=O)C1OC1c1ccccc1 (stereo not given) | inactive |

| Structure (SMILES) | Potency |
| --- | --- |
| C[C@@H]1O[C@@H](OC[C@H]2O[C@@H](Oc3c(-c4ccc(O)c(O)c4)oc4cc(O)cc(O)c4c3=O)[C@H](O)[C@@H](O)[C@@H]2O)[C@H](O)[C@H](O)[C@H]1O | inactive |
| Cc1ccc(C)c(C)c1 | inactive |
| CCCCC(CC)COC(=O)/C=C\C(=O)OCC(CC)CCCC (stereo not given) | inactive |
| C/C=C(C)/C=C/C=C(C)C | inactive |
| NC(=O)/N=N/C(N)=O | 31.8 µM (active) and 25.2 µM (active) |
| OCCOCCOCCOCCO | inactive |
| CC1COc2ccccc2N1C(=O)C(Cl)Cl (stereo not given) | inactive |
| C=C(C)C(=O)OCCCCCC | inactive |
| Cc1cc(Cc2ccc(N)c(C)c2)ccc1N | inactive |
| NS(=O)(=O)c1cc2c(cc1Cl)NC=NS2(=O)=O | inactive |
| CCCCC(CC)C(=O)OCCOCCOCCOC(=O)C(CC)CCCC (stereo not given) | inactive |
| O=Nc1ccc(O)cc1 | inactive |
| Cc1cc(O)cc(C)c1Cl | inactive |
| OC1CCCC1 | inactive |
| COCC(C)O (stereo not given) | inactive |
| O=C(Cl)c1c(Cl)c(Cl)c(C(=O)Cl)c(Cl)c1Cl | inactive |
| OCC#CCO | inactive |
| c1ccc2ccccc2c1 | inactive |
| COC(=O)c1ccccc1O | 63.5 µM (active) and inactive |
| Clc1cc(Cl)c(Cl)cc1Cl | inactive |
